Screening results (PubChem BioAssay)
Hits are enriched below; roughly 19% of the tested compounds scored in any of these assays.
IL1B secr inh – qHTS for Inhibitors of Inflammasome Signaling: IL-1-beta AlphaLISA Primary Screen; activity change, % at 57.5 µM; 360,000 tested, 4.7% active; AID 743279, 2014; THP-1 LPS/ATP IL-1B secretion, AlphaLISA, 16 h; stronger effect = lower value; in the data active = activity change below about -50%; inconclusive = mostly about -30% to -49%
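THP-1 cells pretreated 1 hr with compounds (up to 57.5 uM final), then stimulated with LPS (250 ng/mL final) plus ATP (1.25 mM final); secreted IL-1B measured by AlphaLISA after 16 hr, decreased signal indicating inhibition.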
HT1080 IDH1KD tx – qHTS for induction of synthetic lethality in tumor cells producing 2HG: qHTS for the HT-1080-IDH1KD cell line. HT-1080 IDH1 knockdown viability, ATP luminescence, 48 h. Potency, µM (series often up to 46.1 µM), for the others: at the highest dose activity, negative = toxicity, most hits filed as cytotoxic. AID 686971, 2013. 360,000 tested, 2% active;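 note: potency is the fitted concentration of half-maximal effect; 0% = DMSO wells and -100% = cell-free medium wells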
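Viability of IDH1-knockdown HT-1080 fibrosarcoma cells was assessed by CellTiter-Glo after 48 h at 37 °C with titrated compound; concentration-effect curves were classified by fit quality and response size.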
TDP1 cell CPT – qHTS for Inhibitors of human tyrosyl-DNA phosphodiesterase 1 (TDP1): qHTS in cells in presence of CPT; AID 686979, 2013; Potency, µM (top dose mostly 46.2 µM), without a hit: top-dose activity change, negative = growth inhibition, most hits filed as inhibitors; 420,000 tested, 12% active; chicken DT40 Tdp1-/-;hTDP1 cells + 20 nM CPT, ATP luminescence, 48 h; note: potency is the fitted concentration of half-maximal effect; nearly all actives have a fitted effect of over 55% in size
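Cell growth measured by CellTiter-Glo luminescence after a minimum 48 h, 37 C compound exposure with 20 nM CPT in Tdp1-knockout DT40 cells stably expressing hTDP1, seeded 400/well; qHTS titration format.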
DT40 TDP1 no CPT – qHTS for Inhibitors of human tyrosyl-DNA phosphodiesterase 1 (TDP1): qHTS in cells in absence of CPT; AID 686978, 2013; DT40 Tdp1-/- hTDP1 cells, no CPT, ATP luminescence, 48 h; 420,000 tested, 15% active; Potency, µM (titrated, usually from 46.2 µM), without a hit: at the top dose activity change, negative = growth inhibition, most hits filed as inhibitors; note: potency is the fitted concentration of half-maximal effect; nearly all actives have a fitted effect of over 55% in size
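Chicken DT40 Tdp1-/- cells complemented with human TDP1, screened without camptothecin (DMSO vehicle only), 400 cells/well. Compounds pin-transferred, cells incubated at 37 °C for at least 48 hr. Growth read as ATP-dependent luminescence (CellTiter-Glo, 30 min at RT).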
HT1080-NT tox – qHTS for induction of synthetic lethality in tumor cells producing 2HG: qHTS for the HT-1080-NT fibrosarcoma cell line; HT-1080-NT fibrosarcoma viability, CellTiter-Glo ATP luminescence, 48 h; Potency, µM (top dose mostly 46.1 µM), without a hit: at the top dose activity, negative = less viability, actives largely listed as cytotoxic; 360,000 tested, 1.6% active; AID 686970, 2013;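 note: NT is the 2HG producing partner of a matched IDH1 knockdown line; potency is the fitted concentration of half-maximal effect; 0% = DMSO-treated cells and -100% = media-only wells without cells; nearly all actives have a fitted effect of over 55% in size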
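Read-out is CellTiter-Glo luminescence after 10 minutes at room temperature, following 48 hours' compound treatment of HT-1080-NT cells (750 cells/well, RPMI, 5% FBS, 37 degrees C).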
Active calls of the source: *; ? = inconclusive; nt = not tested or not shown; [ ] = another dose, or the depositor's remark. Unless noted, calls come from the whole dose curve; as a rule, active = well fitted curve in the direction sought with a large enough effect; inconclusive = small, poorly fitted or top-dose-only effect, or another doubt; inactive = no such curve, though single readings can be large; an effect the other way counts as inactive or inconclusive. Unless noted, % is set by controls: 0 for no effect and ±100 for the full control effect.

SMILES	IL1B secr inh	HT1080 IDH1KD tx	TDP1 cell CPT	DT40 TDP1 no CPT	HT1080-NT tox
OC(CC(O)c1ccccc1)c1ccccc1 (configuration not stated)	-2	9%	-2%	1%	11%
O=S(=O)(Nc1nc2ccccc2nc1Cl)c1ccc(Br)cc1	-2	-4%	?	?	-16%
COc1ccc(-n2nnnc2C(C2CC2)N2CCN(C/C=C/c3ccccc3)CC2)cc1 (configuration not stated)	-9	-20%	?	?	-21%
COc1ccc(CC(=O)NCCc2sc(-c3ccc(Cl)cc3)nc2C)cc1OC	nt	nt	?	21µM*	nt
COc1ccc(-c2cc(=O)c3ccccc3s2)cc1	-60*	-5%	?	?	-7%
c1cncc(OC2CCN(Cc3ccc4c(c3)CN(Cc3nc5ccccc5s3)CCO4)CC2)c1	nt	nt	5%[9.04 µM]	-13%	nt
CC(C)(C)OC(=O)CNC(=O)c1nc[nH]c1C(=O)NCc1ccccc1	19	0%	?	-16%	13%
O=C(Nc1ccc(F)c(Cl)c1)C1CCN(c2ncnc3c2nc2n3CCCCC2)CC1	-20	6%	?	18µM*	0%
CC1=CC2=NC(=O)/C(=C\c3cccn3CCOc3cccc(C)c3)C(=N)N2O1	-56*	-30%	8%	?	-4%
CCc1ccc(C(=O)C[N+]2(C)CCOCC2)cc1	nt	nt	-7%	-8%	nt
CC1CC1C(=O)Nc1ccc(S(=O)(=O)N2CCCCC2)cc1 (configuration not stated)	14	-2%	23µM*	21µM*	-4%
CCCc1nnc(NC(=O)Cc2coc3cc(C)cc(C)c23)s1	nt	nt	-18%	-23%	nt
CCN(CC)CCNc1ncnc2c1sc1nc(N3CCOCC3)c3c(c12)CCCC3	?	10%	?	?	2%
O=C(O)c1cccc(NC2=C(n3nnc4ccccc43)C(=O)c3ccccc3C2=O)c1	29	-11%	-10%	-1%	-23%
CO/N=C(\C(=O)N[C@@H]1C(=O)N2C(C(=O)[O-])=C(C[n+]3cccc4c3CCC4)CS[C@H]12)c1csc(N)n1	nt	nt	?	-30%	nt
CCOC(=O)[C@]12CCC=C1N(Cc1ccc(Cl)cc1Cl)C(=O)[C@H](CC(=O)NCc1ccc(OC)c(OC)c1)C2	-22	-29%	16µM*	?	?
Cc1ccc(S(=O)(=O)Nc2ccc3c(c2)C(=O)N([C@H](C)CO)C[C@H](C)[C@H](CN(C)C(=O)Nc2cccc4ccccc24)OCCCC[C@@H](C)O3)cc1	-2	-18%	21µM*	15µM*	-10%
Cc1cccc(-n2cnc3c(sc4nc(N5CCOCC5)c5c(c43)CCCC5)c2=O)c1	?	-25%	?	21µM*	-16%
COc1cccc(C(=O)NCc2nc(-c3ccccc3)no2)c1OC	nt	nt	-29%	?	nt
CCOc1cc(CNc2ncc(-c3ccc(OC)cc3)n2C)ccc1O	-19	-5%	?	18µM*	9%
COc1ccc(-n2nc(C(=O)NCC(=O)Nc3cc(Cl)c(OC)cc3OC)c3ccccc3c2=O)cc1	7	16%	-39%	-60%	0%
CCOc1cccc2sc(N(CCCN(C)C)C(=O)c3ccc(C(=O)c4ccccc4)cc3)nc12	-88*	?	?	-5%	26µM*
CCc1ccc2c(c1)C(=O)C(=O)N2CCS(=O)(=O)c1ccccc1	26	0%	2.9µM*	2.6µM*	-8%
CCOc1ccccc1C=C1SC(=S)N(CC)C1=O	1	19%	-5%	-19%	12%
COc1ccc(OC)c(CNCc2c(C(=O)O)n(Cc3cccc(F)c3)c3cc(OC)ccc23)c1	nt	nt	?	21µM*	nt
SMILES	IL1B secr inh	HT1080 IDH1KD tx	TDP1 cell CPT	DT40 TDP1 no CPT	HT1080-NT tox
CCOc1ccc(S(=O)(=O)Nc2cccc(-c3ccc(OCC)nn3)c2)cc1	nt	nt	12µM*	16µM*	nt
O=C(CCCCCCC(=O)Nc1ccccc1)NO	nt	nt	0.42µM*	0.6µM*	nt
Cc1ccccc1CNC(=O)c1ccc2nc(N3CCOCC3)sc2c1	9	-7%	?	?	0%
O=[N+]([O-])c1ccc(/C=[N+](\[O-])[C@@H]2CCCC[C@@H]2/[N+]([O-])=C/c2ccc([N+](=O)[O-])o2)o1	-92*	-2%	7.3µM*	10µM*	-20%
COc1ccccc1N1CCN(C(=O)CCNS(=O)(=O)c2cc(Br)cnc2N)CC1	2	1%	18µM*	?	-5%
Cc1cccc(NC(=S)/N=C(\N)Nc2nc(C)c3ccccc3n2)c1	-27	-27%	18µM*	?	-21%
CCCCC(=O)Nc1c(C)cc(C)cc1Cl	-29	-1%	-7%	-19%	-3%
Fc1ccccc1CCNc1c2c(nc3ncnn13)CCCC2	-1	-10%	9.2µM*	5.2µM*	0%
COc1ccc(N=C2S/C(=C\c3ccc(Cl)c([N+](=O)[O-])c3)C(=O)N2CCN(C)C)cc1	-61*	21µM*	21µM*	16µM*	?
O=c1c2c(nc3c(-c4cccc(Br)c4)c[nH]n13)CCCC2	-15	-13%	16µM*	-103%	-10%
Cc1ccc(S(=O)(=O)NC(C)(C)CSc2nnc(Nc3ccccc3)s2)cc1	-8	-19%	23µM*	?	-12%
Cc1cccc2sc(N(Cc3cccnc3)C(=O)c3cccs3)nc12	nt	nt	-7%	-16%	nt
O=C(NN=C(Cc1ccccc1)Cc1ccccc1)C1CC1	-14	19%	-6%	1%	13%
Cc1cc(C)c2c(c1)c1nnc(SCCN3CCCCC3)nc1n2C	-72*	-12%	?	21µM*	-6%
